High-throughput results deposited in PubChem by National Center for Advancing Translational Sciences (NCATS).
PI5P4K alpha inh: PI5P4K alpha (human) kinase inhibition | P48426 | PI5P4Kalpha enzyme, ADP-Glo luminescence, 60 min; stronger effect = lower value | max response, % | 1.2% of 330,000 active | AID 652105; active = max response of -50% or lower; inconclusive = between -30% and -50%; inactive = -30% or higher; note: value at the top dose of about 77 µM
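Compounds were pin-transferred onto PI5P4Kalpha and substrate in HEPES pH 7.4 buffer with EGTA, CHAPS and 5% DMSO. ATP (5 microM final) started the reaction, which ran 60 minutes at room temperature before ADP-Glo detection.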
Pin1 inhibitor: human Pin1 inhibition; 0.009% of 390,000 active; Pin1 FP peptide displacement, HiFluor488, 10 min; AID 504891; Potency, µM (series often up to 115 µM), for the others: at the top dose activity, negative = inhibition, usual class: inhibitors; active = well fitted inhibition curve with a large enough effect in the polarisation, with a control signal flat, not every such curve was filed as active; inconclusive = small, poorly fitted or top-dose-only effect, or effect the other way, or a change in a side signal; inactive = no such curve, though single readings can be large or run the other way; the % refers to the polarisation; note: potency is the fitted concentration of half-maximal effect
Target sequence (Q13526 whole entry, looked up): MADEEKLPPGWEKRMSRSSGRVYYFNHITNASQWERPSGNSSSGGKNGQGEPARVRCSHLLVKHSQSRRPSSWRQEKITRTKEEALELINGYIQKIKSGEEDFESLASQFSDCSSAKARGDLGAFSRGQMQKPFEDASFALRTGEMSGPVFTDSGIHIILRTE
PI4K2A inh: PI4K2A (human) kinase inhibition; activity change, negative = inhibition, % at 76.9 µM; 0.13% of 420,000 active; AID 1346378; purified PI4K2A, ADP-Glo luminescence, 1 h; stronger effect = lower value; Q9BTU6; in the data active = activity change below about -50%; inconclusive = mostly about -30% to -49%;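 note: -100% = wells without enzyme as full effect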
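PI4K2A activity was measured by ADP-Glo luminescence: enzyme (4 ug/mL stock) and phosphatidylinositol (1.2 mM stock) in Tris pH 7.5/MgCl2/EGTA/Triton X-100 buffer were reacted with ATP (300 microM stock) for one hour at ambient temperature.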
Tb PFK inh: blocks T. brucei phosphofructokinase. AID 485367. T. brucei PFK, ADP-Glo luminescence. 0.17% of 330,000 active. O15648. Potency, µM (top dose mostly 57.5 µM), inactives show at the top dose activity, negative = inhibition, hits mostly inhibitors;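 note: potency is the fitted concentration of half-maximal effect; 0% = uninhibited 1x PFK enzyme wells and -100% = no-enzyme wells; nearly all actives have a fitted effect of over 60% in size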
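In TEA buffer at pH 8.0 with 5 mM MgCl2, enzyme (1.25 nM) converted F6P (0.5 mM) and ATP (0.1 mM) for 45 min at room temperature. ADP product was read by luciferase luminescence.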
Tb PGK inh: inhibitors of T. brucei phosphoglycerate kinase | P07378 | Potency, µM (top dose mostly 57.5 µM), without a hit: at the highest dose activity change, negative = inhibition, actives largely listed as inhibitors | 0.043% of 380,000 active | AID 602233 | PGK/GAPDH coupled, Kinase-Glo luminescence, 60 min; note: potency is the fitted concentration of half-maximal effect; nearly all actives have a fitted effect of over 60% in size
Target sequence (P07378 whole entry, looked up): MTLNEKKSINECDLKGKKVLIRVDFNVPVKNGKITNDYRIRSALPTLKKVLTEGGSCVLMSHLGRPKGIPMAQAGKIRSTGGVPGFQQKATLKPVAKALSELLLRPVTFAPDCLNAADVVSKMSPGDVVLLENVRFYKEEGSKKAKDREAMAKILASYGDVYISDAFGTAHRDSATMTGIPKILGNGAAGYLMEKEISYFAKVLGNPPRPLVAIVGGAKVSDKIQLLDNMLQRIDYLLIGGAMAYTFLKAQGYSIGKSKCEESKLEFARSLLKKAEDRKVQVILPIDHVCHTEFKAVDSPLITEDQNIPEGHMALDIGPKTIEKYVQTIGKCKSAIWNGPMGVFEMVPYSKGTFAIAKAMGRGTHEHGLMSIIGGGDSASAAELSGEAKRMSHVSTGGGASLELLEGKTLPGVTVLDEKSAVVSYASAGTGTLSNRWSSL
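Luminescent ATP detection (Kinase-Glo Plus) follows a 60-minute room-temperature incubation, with wells lacking PGK as controls. Buffer: 100 mM TEA (pH 7.6), 5 mM MgCl2, 0.01% Tween-20. Coupling enzyme GAPDH (100 nM final) supplies unstable 1,3-BPG in-well.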
ADP-Glo counter: counter-screen for PI5P4K inhibitors: ADP-Glo detection interference, no enzyme; shares compounds with PI5P4K alpha inh; ADP-Glo detection counter-screen, luciferase luminescence, no enzyme; Potency, µM (titrated, usually from 76.9 µM), for the others: at the top dose activity change, negative = inhibition, most hits filed as inhibitors; 1,100 tested, under 10 active
* marks the source's active call; other numbers are inactive results; i = inactive; ? = inconclusive; . = no result given. The entries come from a sample that favours hits as a whole. Unless noted, calls come from the whole dose curve; as a rule, active = well fitted curve in the direction sought with a large enough effect; inconclusive = small, poorly fitted or top-dose-only effect, or another doubt; inactive = no such curve, though single readings can be large; an effect the other way counts as inactive or inconclusive. Unless noted, % is set by controls: 0 for no effect and ±100 for the full control effect.

SMILES	PI5P4K alpha inh	Pin1 inhibitor	PI4K2A inh	Tb PFK inh	Tb PGK inh	ADP-Glo counter
Oc1ccc(CNc2ccccc2F)c2cccnc12	?	-7%	-4	-2%	-4%	-9%
Cc1ccc(C)n1C1CCS(=O)(=O)C1 (stereo not drawn)	-1	-17%	4	-4%	8%	.
O=C(Cn1c(=O)oc2ccccc21)Nc1nc(-c2ccccc2)cs1	.	9%	1	-6%	8%	.
Clc1ccc(-c2nnc(-c3ccco3)nc2N2CCCCC2)cc1	-67*	-1%	1	-14%	-8%	-5%
CCOc1cc(CNc2ccc(O)cc2)cc(Br)c1OCc1ccccc1	.	-1%	?	.	6%	.
CC(C(=O)Nc1cc([N+](=O)[O-])ccc1Cl)N1CCN(c2ccc(O)cc2)CC1 (stereo not drawn)	-66*	?	-12	-10%	-18%	3%
Fc1cccc(Cc2c(-c3ccco3)nc3ccc(Br)cn23)c1	-64*	.	?	.	.	-4%
O=C1NC(=O)/C(=C\c2ccc(Br)o2)S1	?	-21%	-9	19%	-16%	.
O=C(Nc1scc(-c2ccccc2)c1C(=O)O)c1ccc(F)cc1	?	2%	-4	8%	-14%	.
CN(Cc1cn(-c2ccccc2)nc1-c1cc2ccccc2o1)C(=O)CCC(=O)O	-59*	-1%	3	-5%	i	0%
C[C@@H]1COc2cc(Br)ccc2S(=O)(=O)N1Cc1cn(CCC2OCCO2)nn1	.	.	6	.	.	.
Cc1[nH]c2ccccc2c1CCN(Cc1cccs1)C(=O)Nc1cccc2c1OCO2	.	.	6	.	.	.
O=C1Nc2ccccc2C1(c1ccc(O)cc1)c1ccc(O)cc1	.	.	-3	.	.	.
Cc1cc2oc(C(=O)Nc3ccc(S(=O)(=O)Nc4nccs4)cc3)cc(=O)c2cc1Cl	-52*	?	-7	0%	0%	0%
O=C(Cc1nnc(NC(=O)c2ccccc2)s1)N/N=C/c1ccc(O)cc1	-28	?	4	-2%	-1%	.
COc1ccccc1Cc1c(-c2ccco2)nc2ccc(Br)cn12	-56*	.	-22	.	.	-5%
CCOc1ccc(N)c(SSc2cc(OCC)ccc2N)c1	?	3%	-22	-19%	-8%	.
Cn1c(=O)oc2cc(S(=O)(=O)Nc3ccccc3)ccc21	-55*	-2%	-1	0%	i	5%
COc1ccc(Nc2ccccc2C(=O)O)cc1	-64*	1%	1	-7%	1%	6%
CSc1nsc(SCC(=O)Nc2ccc(F)cc2)n1	5	1%	0	-3%	3%	.
O=C(CN1CCCCC1)Nc1nnc(-c2ccc([N+](=O)[O-])cc2)s1	-70*	?	-1	14%	-5%	1%
CCCCNC(=O)C1CCCN1C(=O)Nc1ccc(Cl)cc1 (stereo not drawn)	.	.	2	.	.	.
COCCn1c(SCC(=O)Nc2cccc(S(N)(=O)=O)c2)nc2cc(Cl)ccc2c1=O	-63*	-4%	4	-1%	-5%	-3%
O=C(C1CCN(c2cncnc2)CC1)N1CCCC1	.	.	1	.	.	.
C=CCN1[C@H](CC(C)C)COc2cc(N3CCSCC3)ccc2S1(=O)=O	.	.	2	.	.	.
SMILES	PI5P4K alpha inh	Pin1 inhibitor	PI4K2A inh	Tb PFK inh	Tb PGK inh	ADP-Glo counter
O=C(CSCc1ccc(Cl)cc1Cl)Nc1ccccc1C(=O)Nc1ccc(C(=O)O)cc1	-3	-7%	4	1%	-1%	.
Cc1ccc(-c2csc(NC(=O)c3ccno3)n2)cc1	-53*	18%	-9	-6%	-1%	-3%
CC(C)C(NC(=O)c1ccccc1Br)c1ccccc1 (stereo not drawn)	5	-3%	2	1%	i	.
O=C(OC12CCCN(C1)/C(=C/c1ccc(Cl)cc1)C2)c1cccc(F)c1 (stereo not drawn)	.	.	2	.	.	.
C[C@@H](CN1CC(=O)NC(=O)C1)N1CC(=O)NC(=O)C1	.	.	-13	.	.	.
COc1cccc(CNS(=O)(=O)c2ccccc2Br)c1OC	-60*	2%	1	.	9%	1%
NC[C@H]1O[C@H](O[C@H]2[C@H](O)[C@@H](O[C@H]3O[C@H](CO)[C@@H](O)[C@H](N)[C@H]3O)[C@H](N)C[C@@H]2N)[C@H](N)[C@@H](O)[C@@H]1O	.	.	i	.	.	.
c1ccc(CNc2nc(NCC3CC3)nc3cc(-c4ccccc4)sc23)cc1	.	.	2	.	.	-7%
CCCCNS(=O)(=O)CC1NCc2ccc(C)cc21 (stereo not drawn)	.	.	-4	.	.	.
CCOC(=O)[C@@]12CCCC3=C1N(CCC3)C(=O)[C@H]2CC(=O)NCCC(C)C	.	.	-7	.	.	.
O=S(=O)(c1ccc(NC(=S)N/N=C/c2ccc(O)c(O)c2)cc1)N1CCOCC1	-23	1%	-1	-11%	-7%	.
CC1(C)CC(=O)C(C(C2=C(O)CC(C)(C)CC2=O)c2ccc([N+](=O)[O-])cc2)C(=O)C1 (stereo not drawn)	-6	2%	0	?	i	.
CCOc1ccc(C(Nc2cccnc2)c2cc(Cl)c3cccnc3c2O)cc1 (stereo not drawn)	-68*	11%	-3	-16%	-3%	0%
CC1=C(C(=O)Nc2ccc(CC(=O)NCc3ccccc3C)cc2)SCCO1	1	5%	-4	0%	10%	.
Cc1csc(NC(=O)CSc2sc3c(O)cc(=O)[nH]c3c2C#N)n1	-81*	?	-8	1%	-18%	5%
O=C1c2ccccc2C(=O)c2c(Nc3ccc(CCO)cc3)ccc(O)c21	-9	-10%	-19	-22%	-19%	.
O=C(Nc1nccs1)c1cc(-c2ccco2)nc2ccccc12	-86*	?	-28	9%	-5%	-11%
CCOc1ccc(OCc2ccc(C(=O)N3CCOCC3)cc2)cc1	-54*	-14%	2	1%	-2%	-5%
O=C(Nc1ccc2c(c1)OCO2)O[C@@H]1CC[C@@]23CCCN2C(=O)CCC[C@H]3C1	.	.	1	.	.	.
COc1ccc(N2CSC3=C(C#N)C(c4cccc(OC)c4OC)CC(=O)N3C2)cc1 (stereo not drawn)	-51*	12%	-4	-9%	1%	-14%
Cc1cc2c(s1)c1cnn(Cc3c(F)ccc(F)c3Cl)c(=O)c1n2C	.	25%	.	.	.	.
N#CC1=C(N)NC(SCc2ccc(Cl)cc2)=C(C#N)C12CCCCC2	-2	0%	2	1%	6%	.
C=CCNC(=O)Nc1ccc2c(c1)[C@]1(CC(=O)N(CC(C)C)C1c1ccccc1)C(=O)N2C (stereo partly drawn)	.	.	-2	.	.	.
NS(=O)(=O)c1ccc(CCNC(=O)c2ccc3nccnc3c2)cc1	-68*	.	-17	?	?	1%
